# Measurements from PubChem BioAssay (NCI).
# Values joined by “and” are separate entries in the source; they are usually repeats but may differ in a detail not shown here. Equal values may be shown once. About 83,000 compounds went through this panel and 20% of them were active in at least one assay; those are over-represented in the sample as a whole.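 In brief: 96-well plates, 48 h treatment, single concentration, percent growth endpoint.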 Values without a mark were called inactive. Active and inactive are the calls of the source. Rule for the calls: active = growth percent below 10; inactive = the rest.
# System: SF-539 CNS
# Experiment: NCI-60 one-dose screen, 48 h (100 = growth as untreated, 0 = no growth, -100 = all killed)
# Conditions: 10 µM unless noted
row,SMILES,growth
1,O=c1ccc(Cn2c(C(F)(F)F)cc3c(Cl)ncnc32)c[nH]1,87.4%
2,CC[C@]12C=CCN3CC[C@]4(C(=C(C(=O)OC)C1)Nc1cc(OC)c([C@@H]5[C@H]6O[C@H]6[C@@]6(CC)CC(C(=O)OC)=C7Nc8cc(O)ccc8[C@@]78CCN5[C@@H]68)cc14)[C@@H]32,-38.4% (active)
3,COc1ccc2[nH]cc(-c3cc4nc(-c5cn(C)c6ncccc56)cc(N)n4n3)c2c1,-93.6% (active)
4,COc1ccc2[nH]c(=O)cc(-n3ncc(C(=O)/C=C/c4cc(OC)c(OC)c(OC)c4)c3C)c2c1,-59.8% (active)
5,COc1ccc(/C=C/c2nc3ccccc3n3c(-c4cccc([N+](=O)[O-])c4)nnc23)cc1,-86.5% (active)
6,O=C(Nc1ccc(Cl)c(C(F)(F)F)c1)N1CCN(c2cc(-c3cn(-c4ccccc4)nc3-c3cccc(O)c3)ccn2)CC1,7.9% (active)
7,O=C1Nc2ccccc2/C1=C/C(=O)c1cc2ccccc2oc1=O,102%
8,CN1CCN(C(=O)Oc2cc3c(c4ccccc24)[C@H](CCl)CN3C(=O)c2cc3cc(OCCCN4CCC4)ccc3[nH]2)[C@H]2CSSC[C@H]21,-75.2% (active)
9,NS(=O)(=O)c1ccc(Nc2nc(N/N=C/c3cc(Br)c(O)c(Br)c3)nc(Nc3ccccc3)n2)cc1,-25.8% (active)
10,COc1ccc2c(c1)C(Sc1ccc(Cl)cc1)c1c(nc(N)c(C#N)c1N)O2 (stereo not drawn),61.8%
11,CS(=O)(=O)Nc1cccc(-n2c(COc3ccc(OC(F)(F)F)cc3)nc3ccccc32)c1,81.1% and 105%
12,OCCn1cc(-c2nc3ccc4[nH]ncc4c3c3c2CCCC3)cn1,36.2%
13,Cn1cc(-c2cc(N)n3nc(-c4c[nH]c5ccc(F)cc45)cc3n2)c2cccnc21,-96.3% (active)
14,COc1ccc2c(c1)N=c1c-2cc2c(O)[nH]c(=S)n2c1=O,-7.78% (active)
15,O=C(NN1C(=O)/C(=C/C=C/c2ccc([N+](=O)[O-])o2)SC1=S)c1ccncc1,-100% (active)
16,Cn1cc(-c2cc(N)n3nc(-c4c[nH]c5ccccc45)cc3n2)c2cc(Br)ccc21,-93.7% (active)
17,Cn1cc(-c2cc(N)n3nc(-c4c[nH]c5ccccc45)cc3n2)c2ccccc21,-99.5% (active)

row,SMILES,growth
1,O=C1c2cccc3c(N4CCN(c5ccccc5)CC4)ccc(c23)C(=O)N1c1cccc(-c2nn(-c3ccccc3)cc2-c2nc3ccccc3s2)c1,95.1%
2,O=C(c1ccc(O)cc1)C1[C@H](c2ccccc2Br)[C@@H](c2ccccc2)NC12C(=O)Nc1ccccc12 (stereo partly drawn),55%
3,COc1ccc(-c2cc(C(=O)N=Nc3c(O)[nH]c4ccc(Cl)cc34)c3ccccc3n2)cc1,44.8%
4,CC(C)(C)OC(=O)N1CCC2(CC1)Oc1ccccc1[C@H]1CC(c3ccc(Br)cc3)=NN12,88.8%
5,Cc1cc(C(NC(=O)CCCCCNc2cccc3c2C(=O)N(C2CCC(=O)CC2=O)C3=O)c2cccc(N(C)C)c2)c(O)c2ncccc12 (stereo not drawn),1.5% (active)
6,O=C(c1ccc(O)cc1)C1[C@H](c2ccc(Cl)cc2)[C@@H](c2ccccc2)NC12C(=O)Nc1ccc(Br)cc12 (stereo partly drawn),-37.5% (active)
7,Cc1ccc(C(=O)C[n+]2cccc3c4ccccc4ccc32)cc1,25.5%
8,C#CCN(C)CCCOc1ccc(N(CC)C(=O)c2cc(C(C)C)c(O)cc2O)cc1Cl,6.42% (active)
9,O=C(OCCOCCO)N(c1cccc(Br)c1)c1nc(SCCN2CCOCC2)nc2c1cnn2CC(Cl)c1ccc(Br)cc1 (stereo not drawn),-25.2% (active)
10,COc1ccc(-c2nc3ccc(-c4nnc(SCC(=O)Nc5ccc(/C(C)=N\O)cc5)o4)cc3[nH]2)cc1,-53.4% (active)
11,Clc1ccc2c(NCCNC34CC5CC(CC(C5)C3)C4)ccnc2c1,-89.7% (active)
12,CCOc1ccc(-c2cc(-c3cc(C(C)C)c(O)cc3C)nn2-c2ccc(S(N)(=O)=O)cc2)cc1,11.9%
13,Cc1ccc(N=Nc2c(N)nn3c(-c4cc5cc(Br)ccc5oc4=O)ccnc23)cc1,-46.5% (active)
14,COc1ccc(SC2c3cc(OC)ccc3Oc3nc(N)c(C#N)c(N)c32)cc1 (stereo not drawn),78%
15,O=C1Nc2ccc(F)cc2/C1=C/C(=O)c1cc2ccccc2oc1=O,105%
16,COc1ccc2[nH]cc(-c3cc(N)n4nc(-c5c[nH]c6ccccc56)cc4n3)c2c1,-95.2% (active)
